In this test the test system is FXR:RXRa (NR concentration 270 nM, RXRa partner concentration 90 nM). Put plainly: PBM binding z-score (relative to random genomic background probes); higher = stronger binding; sequences stand for … in GC…GCGATTGACAGCGTAGAATGAAGG
The essentials: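 Binding buffer was PBS pH 7.4 with 2% milk, 0.02% Triton X-100, 1 mM DTT, 0.2 mg/mL BSA and 0.4 mg/ml salmon testes DNA. In it, ligand-free nuclear receptor dimers were incubated 1 h on custom Agilent 4×180K protein-binding microarrays carrying double-stranded probes. Antibodies against each partner (one per run) detected binding, and z-scores were calculated against random background probes after regression normalization of scanned fluorescence.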
The sequence CCGAGTAGGTTATGGGGCACTCAGGCAACGGTGA came in with a PBM binding z-score of 0.104. Consider TCATATAGGTAATACAGGTGGAAGTCGGCATCTA, for which the PBM binding z-score worked out at 1.45.

Sequence ACTAGCAGGACAAGGGTCACTCAAGATTAGTCCG came in with a PBM binding z-score of 2.6. For GATACAGGGTCAGCTAGAGGCCAGAGTCTGGAAA, the PBM binding z-score came to 4.63. As for TCTAGATGGTCACGGAGGTCACACACGACGGGTA, the PBM binding z-score was determined as 3.7. With CTCGAAAGGTCGGTTGAGGAGAGTATACGGATAA the figure was 1.93. The result for ATCGAAAGGTCGAAGGGGAGTATACCCACCCGAA reads 4.05. The result for CCTACTGGGCCATCAGGGCATTGATATCAACGTT reads -0.583.

In turn, CCTACTGGGCCATCAAGTCATTGATATCAACGTT came in with a PBM binding z-score of -0.198. The result for CGTCCAAGGTCAGAGAGGTCAGTGAATGCCGAGT reads 6.03; that for TCGAGTAGGTTACCAATGTGGCATTCAGCTTTCT, 0.261. Take CGTCCAAGGTCGATGCTAGGTCAGTGAAAGCATT: the PBM binding z-score was found to be 1.61. The result for AGTATGAGGTTATACGTAGATCAGGGAAGAAAGT reads 1.82. GATGCTAGGTCAGGTTGGTCAGCTAACGGGTACG showed a PBM binding z-score of 1.5. Turning to ATATCTAGGTTATCGGGTCATTCAGTTTGCGCAT, the PBM binding z-score came to 3.27.

In turn, CAAACTAGGTCAAGACGTCAAAGTCCGCTTCCCG registered a PBM binding z-score of 3.84. CCTAGTGGGTCAAGGTCACACACGCTATAGGTAC returned a PBM binding z-score of 5.66.

Sequence CCGACTGGGGCAGAAAGGTTACCATTCCATCCGG displayed a PBM binding z-score of 0.282.

Regarding CAAACTCGGTCAAAGGTCAAAGTCGAGCCAACCA, the PBM binding z-score is 7.73.

In the case of AGAACGAGGGCAATGAGTTTATAGCACGGGTGGC, the PBM binding z-score came out at 0.163. As for ATCGAAAGGACGACGAGGTGAGTATACACCGTTT, the PBM binding z-score was 0.179.

CGAACTAGGGCATGAGTTGATAGCAAATGCCGAT came in with a PBM binding z-score of -0.0776.

These data come from the supplement of paper PMC6555819.
